A short description of this assay: growth inhibition of WT strain, primary screen, mitochondrial fusion inhibitor project, WT and mutant strains, chemical genetic (AID 1362). The following applies: mitochondrial fusion phenotypic screen, at 10 µM.
Where [1] appears, read: WT strain, growth inhibition, stronger effect = higher value.

The structures appear in SMILES notation. The whole screen tested about 190,000 compounds, of which about 4,000 (2.1%) were called active. Rule as the data show it: active = inhibition above about 58%; inactive = the rest, inconclusive results apart; tested in S. cerevisiae. The sample as a whole holds a higher share of actives than the screen did.

In the case of `S=C(NCc1ccco1)Nc1ccc2c(c1)OCCO2`, the inhibition was -2.47% (inactive) under setting [1] and 9.66% (mutant strain inhibition).

Turning to `COc1cc(/C=N/Nc2ccc(C)cc2)cc(Br)c1O`, the inhibition reads like this: under setting [1], 15.8% (inactive); (mutant strain inhibition) 37.7%.

Consider `Clc1cccc(N=C2NN=C(c3ccc4c(c3)OCCO4)CS2)c1`, for which the inhibition is 67.3% (active) under setting [1] and 17% (mutant strain inhibition).

Take `Cc1ccc(OCc2n[nH]c(=S)n2-c2ccc(C)cc2)cc1`: the inhibition was 69.9% (active) under setting [1] and 60.1% (mutant strain inhibition).

For the molecule `Cc1ccc(NC(=O)NNC(=O)c2sccc2-n2cccc2)cc1`, the inhibition was -13.1% (inactive) under setting [1] and -0.19% (mutant strain inhibition).

Consider `Cc1cc(C)n(-c2nc(SCC(=O)N3CCCC3)c3c4c(sc3n2)CCCC4)n1`, for which the inhibition by setting is: under setting [1], 62% (active); (mutant strain inhibition) 38.4%.

Consider `Cc1nn(-c2ccccn2)c2c1C(c1ccncc1)C1=C(CC(C)(C)CC1=O)N2` (stereo not given), for which the inhibition reads like this: under setting [1], -4.23% (inactive); (mutant strain inhibition) -14.9%.

For `CCC1(C)Cc2c(sc3[nH]c(=S)n(Cc4ccccc4)c(=O)c23)CO1` (stereo not given), the inhibition is, setting by setting: under setting [1], 71% (active); (mutant strain inhibition) -13.6%.

As for `CCOC(=O)C1(Cc2cccc(OC)c2)CCN(Cc2csc(C(C)=O)c2)CC1`, the inhibition under setting [1] was 25.6% (inactive) and the inhibition (mutant strain inhibition) was 25%.

For the molecule `CCn1c(=S)[nH]c2sc3c(c2c1=O)CCCCC3`, the inhibition under setting [1] was 44.5% (inactive) and the inhibition (mutant strain inhibition) was determined as 47.1%.

As to `CC(C)C(=O)Nc1oc(-c2ccccc2)cc1C#N`, the inhibition is, setting by setting: under setting [1], 8.16% (inactive); (mutant strain inhibition) -3.13%.

Turning to `O=C(C1CCCO1)N1CCN(C(=S)Nc2cccc(Cl)c2)CC1` (stereo not given), the inhibition is, setting by setting: under setting [1], -4.05% (inactive); (mutant strain inhibition) 25.8%.

As for `Cc1ccc(-n2c(SCC(=O)Nc3ncc(Cl)cc3Cl)nc3ccccc32)cc1`, the inhibition runs as follows: under setting [1], 74.2% (active); (mutant strain inhibition) 43.6%.

Turning to `C=CCn1c(=NC(=O)c2cccs2)sc2cc(NC(C)=O)ccc21`, the inhibition under setting [1] is -0.58% (inactive) and the inhibition (mutant strain inhibition) was 5.07%.

With `Cc1ccc(-c2csc(NC(=O)c3cccs3)n2)cc1`, the inhibition by setting is: under setting [1], 22.4% (inactive); (mutant strain inhibition) 16.9%.

In the case of `Cc1ccc(-n2nc3c(c2NC(=O)c2ccc4c(c2)OCO4)CSC3)c(C)c1`, the inhibition runs as follows: under setting [1], 84% (active); (mutant strain inhibition) 3.65%.

With `Cc1ccc(Cn2c(NC(=O)c3ccco3)nc3ccccc32)cc1`, the inhibition reads like this: under setting [1], 92.4% (active); (mutant strain inhibition) -2.81%.

With `c1ccc2c(c1)OCC(c1nn3cnnc3s1)O2` (stereo not given), the inhibition by setting is: under setting [1], 15.5% (inactive); (mutant strain inhibition) 14.4%.

For the molecule `Cc1ccc(NC(=O)CC2S/C(=N/N=C3\CCCc4ccccc43)NC2=O)cc1` (stereo not given), the inhibition under setting [1] is 83.8% (active) and the inhibition (mutant strain inhibition) is 33.5%.

Turning to `COc1cc(NC(=O)c2ccccc2NS(=O)(=O)c2ccc(Cl)s2)cc(OC)c1`, the inhibition under setting [1] is 67.2% (active) and the inhibition (mutant strain inhibition) worked out at 46.5%.

For `Cc1ccc(C)c(-n2ccnc2SCC(N)=O)c1`, the inhibition is, setting by setting: under setting [1], 5.62% (inactive); (mutant strain inhibition) 13.6%.

As to `COc1ccc(NC(=O)c2nc(-n3nc(C)cc3C)ccc2Cl)cc1Cl`, the inhibition reads like this: under setting [1], 5.72% (inactive); (mutant strain inhibition) -16.9%.

Regarding `O=C(c1ccco1)N1CCN(C(=O)C2c3ccccc3Oc3ccccc32)CC1`, the inhibition by setting is: under setting [1], 71.1% (active); (mutant strain inhibition) 6.75%.

For the molecule `COc1ccc(-c2csc(NC(=O)c3ccc(N4C(=O)CCC4=O)cc3)n2)cc1OC`, the inhibition runs as follows: under setting [1], 7.99% (inactive); (mutant strain inhibition) 3.27%.

For `C=CCn1c(-c2ccc3[nH]c(C)c(C)c3c2)n[nH]c1=S`, the inhibition was 9.01% (inactive) under setting [1] and 0.81% (mutant strain inhibition).

With `COc1ccc(Cl)cc1NC(=O)CN(C)Cc1ccc(OC)c(OC)c1`, the inhibition by setting is: under setting [1], 13.3% (inactive); (mutant strain inhibition) 10.6%.

`CSCc1cc(N(C)C)nc(SCc2ccc(Cl)cc2Cl)n1`: the inhibition by setting is: under setting [1], 59.7% (active); (mutant strain inhibition) 52.5%.

In the case of `O=C(C1CCN(C2CCN(Cc3cccc4c3OCO4)CC2)CC1)N1CCOCC1`, the inhibition is 5.02% (inactive) under setting [1] and 2.36% (mutant strain inhibition).

Take `CN(C(=O)COc1ccccc1)c1nnc(-c2ccncc2)s1`: the inhibition under setting [1] was 22.6% (inactive) and the inhibition (mutant strain inhibition) was 9.04%.

`COc1ccc(C(=O)Nc2ccc(N3CCC(C)CC3)cc2)cc1Br`: the inhibition under setting [1] is -5.4% (inactive) and the inhibition (mutant strain inhibition) was 7.51%.

Regarding `COC(=O)c1sc(NC(=O)c2csc3c2CCCC3)nc1C`, the inhibition by setting is: under setting [1], 16.5% (inactive); (mutant strain inhibition) 0.86%.

`CC(=O)Nc1ccc(S(=O)(=O)N(C)c2ccc(OCC(=O)OCC(=O)N3CCCCC3)cc2)cc1`: the inhibition reads like this: under setting [1], 0.1% (inactive); (mutant strain inhibition) -22.2%.

For `CC1(C)C2CCC1(C)C(OC(=O)CCn1ccnc1)C2` (stereo not given), the inhibition is, setting by setting: under setting [1], -4.41% (inactive); (mutant strain inhibition) -8.76%.

Take `COc1cc(Cl)c(C)cc1NC(=O)CSc1nnc(-c2cccnc2)n1Cc1ccco1`: the inhibition under setting [1] was 2.54% (inactive) and the inhibition (mutant strain inhibition) was 2.3%.

For the molecule `CCOC(=O)Cc1csc(NC(=O)CSc2nc(C)cc(=O)[nH]2)n1`, the inhibition runs as follows: under setting [1], 15.9% (inactive); (mutant strain inhibition) 18.4%.

Regarding `O=C(COc1ccc(-c2ccccc2)cc1)NN=C1CCCC1`, the inhibition is 2.21% (inactive) under setting [1] and -3.38% (mutant strain inhibition).

As to `Clc1ccc(-c2csc(-c3ccncc3)n2)cc1`, the inhibition by setting is: under setting [1], 25.2% (inactive); (mutant strain inhibition) 28.4%.

Regarding `Cc1nnc(SC(C(=O)Nc2cc(Cl)cc(Cl)c2)c2ccccc2)[nH]c1=O` (stereo not given), the inhibition under setting [1] was 1.45% (inactive) and the inhibition (mutant strain inhibition) came to 9.8%.

As for `CCCCc1nc(NCCN)c(C#N)c2c1CSC(C)(C)C2`, the inhibition was 85.3% (active) under setting [1] and 31.7% (mutant strain inhibition).

In the case of `CCO[C@H]1OC(C(=O)N2CCCCCCC2)=C[C@@H](c2ccc(C(F)(F)F)cc2)[C@@H]1CCCO`, the inhibition is, setting by setting: under setting [1], -11% (inactive); (mutant strain inhibition) 9.51%.

For the molecule `CC1=CC=CC2=N/C(=N\S(=O)(=O)c3ccc(F)cc3F)c3ccccc3CN12`, the inhibition is, setting by setting: under setting [1], 7.93% (inactive); (mutant strain inhibition) -4.27%.

In the case of `Cc1ccc(CNC(=O)CN2CCN(Cc3ccc(Cl)cc3)C2=O)cc1`, the inhibition is, setting by setting: under setting [1], 4.82% (inactive); (mutant strain inhibition) -0.06%.

As for `CC(=O)NCC(=O)N(Cc1ccco1)C1(C(=O)NC2CCCC2)CCCCC1`, the inhibition is -0.52% (inactive) under setting [1] and 10.2% (mutant strain inhibition).

Turning to `Cc1cc(-c2nnc(CCC(=O)NC(c3ccccc3)c3ccccc3)o2)no1`, the inhibition under setting [1] is 7.01% (inactive) and the inhibition (mutant strain inhibition) was determined as 6.86%.

Consider `S=c1nc(C23CC4CC(CC(C4)C2)C3)nc2sccn12`, for which the inhibition is 23.5% (inactive) under setting [1] and 16.9% (mutant strain inhibition).

As for `O=C(NC1(C(F)(F)F)NC(=O)N(C2CCCCC2)C1=O)c1ccco1` (stereo not given), the inhibition is, setting by setting: under setting [1], -16.6% (inactive); (mutant strain inhibition) -15.1%.

`CC(CN1CCOCC1)c1ccccc1` (stereo not given): the inhibition reads like this: under setting [1], -5.68% (inactive); (mutant strain inhibition) 13.1%.

Turning to `COc1cccc(N(CC(=O)Nc2cccc(N(C)S(C)(=O)=O)c2)S(C)(=O)=O)c1`, the inhibition is -5.64% (inactive) under setting [1] and 2.31% (mutant strain inhibition).

`Cc1cc(=O)oc(C)c1C(=O)NCc1ccc(F)cc1`: the inhibition is -0.25% (inactive) under setting [1] and 16.4% (mutant strain inhibition).

Regarding `Cn1c(=O)c2c(nc(SCC(=O)Nc3ccccc3N3CCCCC3)n2C)n(C)c1=O`, the inhibition reads like this: under setting [1], 12.6% (inactive); (mutant strain inhibition) -10.4%.

In the case of `C=CCn1c(N)c(C(=O)OCC(C)C)c2nc3ccccc3nc21`, the inhibition under setting [1] was 66.3% (active) and the inhibition (mutant strain inhibition) was found to be -15.2%.

As to `Cc1c(Cl)cccc1NC(=O)CC1SC(=NCC2CCCO2)NC1=O` (stereo not given), the inhibition is, setting by setting: under setting [1], -15.1% (inactive); (mutant strain inhibition) 19%.

On to `N#CCSc1nn(-c2ccc(F)cc2)c(=S)s1`, for which the inhibition runs as follows: under setting [1], 4.11% (inactive); (mutant strain inhibition) -30.5%.

Consider `NC(=O)c1ccc(NC(=O)COC(=O)C(Cc2ccccc2)NC(=O)c2ccccc2)cc1` (stereo not given), for which the inhibition was -21.4% (inactive) under setting [1] and -11.6% (mutant strain inhibition).

As to `COC(=O)N/N=C/c1cn(CCCOc2ccc(C)cc2)c2ccccc12`, the inhibition by setting is: under setting [1], 2.1% (inactive); (mutant strain inhibition) -14.3%.

The values are drawn from PubChem BioAssay AID1362 (SRMLSC, 2008).
